# Assay results taken from PubChem BioAssay (Tox21).
# Values joined by “and” are separate entries in the source; they are usually repeats but may differ in a detail not shown here. Equal values may be shown once. Records with an inconclusive call do not appear. Where a call stands in place of a potency, no number is given. Active and inactive are the calls of the source. Unless noted, the call rests on the fitted dose curve; in most records, active means well fitted curve in the direction sought with a large enough effect in the repeat runs; inconclusive means weak or mixed curves; inactive means no such curve, though single readings can be large; an effect the other way counts as inactive or inconclusive.
# Tests used:
# [1] = qHTS assay for small molecules that induce genotoxicity in human embryonic kidney cells expressing luciferase-tagged ATAD5 (AID 651632); further: nearly all actives have a fitted effect of over 15% in size; further: potency means the concentration at half of the fitted maximal effect
# Summary of the method: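 Cells were seeded at 2,000 per well, dosed with compound, and incubated 16 hr at 37C in 5% CO2. Luciferase activity was then quantified after a 30 min room-temperature incubation with Amplite.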
# [2] = qHTS assay for small molecule agonists of the p53 signaling pathway - cell viability (AID 651633; calls by dose curve; further: nearly all actives have a fitted effect of over 30% in size; further: potency means the concentration at half of the fitted maximal effect)
# Summary of the method: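 p53RE-bla cells were treated with compound for 16 hours at 37 C. Cytotoxicity was then measured as CellTiter-Glo luminescence after 30 min at room temperature.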
# [3] = qHTS assay for small molecules that induce genotoxicity in human embryonic kidney cells expressing luciferase-tagged ATAD5 - cell viability (AID 651634; calls by dose curve; further: nearly all actives have a fitted effect of over 25% in size; further: potency means the concentration at half of the fitted maximal effect)
# Summary of the method: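 Cells (HEK293T, luciferase-tagged ATAD5) are seeded at 2,000 per well, dosed with compound or DMSO vehicle, and incubated 15.5 hr at 37C and 5% CO2. CellTiter-Fluor is added for 30 min before fluorescence is measured.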
# [4] = qHTS assay for small molecule disruptors of the mitochondrial membrane potential - cell viability (AID 720634; calls by dose curve;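 further: human HepG2 liver cancer cells; series mostly up to about 83 µM; nearly all actives have a fitted effect of over 20% in size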)
# Summary of the method: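 Cytotoxicity was measured by ATP quantitation in HepG2 wells that had first been treated with compound for 1 hr and stained with m-MPI dye; CellTiter-Glo incubation was 30 min at room temperature.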
# [5] = qHTS assay for small molecule disruptors of the mitochondrial membrane potential (AID 720635); further: potency means the concentration at half of the fitted maximal effect
# Summary of the method: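 HepG2 cells exposed to compound 1 hr at 37C, then Mito-MPS dye 30 min. Ratio read of aggregate (540/590 nm) versus monomer (490/535 nm) fluorescence.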
# [6] = qHTS assay to test for compound auto fluorescence at 590 nm (red) in HepG2 cells (AID 720674)
# Summary of the method: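 Fluorescence at 590 nm emission following 540 nm excitation was recorded from HepG2 wells one hour after compound transfer, with DMSO-only wells as vehicle and Rose Bengal sodium equivalency as the scale.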
# [7] = qHTS assay to test for compound auto fluorescence at 535 nm (green) in HepG2 cells (AID 720675)
# [8] = qHTS assay to test for compound auto fluorescence at 460 nm (blue) in HEK293 cells (AID 720678)
# Summary of the method: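 Blue read-out at excitation 405 nm and emission 460 nm follows overnight compound exposure of HEK293 cells at 37C in 5% CO2. Activity is given as auto fluorescence equivalency to triamterene.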
# [9] = qHTS assay to test for compound auto fluorescence at 535 nm (green) in HEK293 cells (AID 720680)
# [10] = qHTS assay to test for compound auto fluorescence at 460 nm (blue) in HEK293 cell free culture (AID 720681)
# Summary of the method: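 Compounds were added to cell-free DMEM with 10% FBS and fluorescence read directly. The blue channel used 405 nm excitation and 460 nm emission, with triamterene as the reference fluorophore.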
# [11] = qHTS assay to test for compound auto fluorescence at 535 nm (green) in HEK293 cell free culture (AID 720682)
# Summary of the method: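 Green-label autofluorescence (485 nm excitation, 535 nm emission) measured on compound added to cell-free culture medium (DMEM, 10% FBS). Output is expressed relative to fluorescein.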
# [12] = qHTS assay to test for compound auto fluorescence at 590 nm (red) in HEK293 cell free culture (AID 720683)
# Summary of the method: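 Cell-free wells of DMEM with 10% FBS received compound, and intrinsic fluorescence was read at excitation/emission 540/590 nm. Values expressed as equivalence to Rose Bengal sodium.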
# [13] = qHTS assay to test for compound auto fluorescence at 590 nm (red) in HepG2 cell free culture (AID 720684)
# Summary of the method: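 Rose Bengal sodium served as the reference for red signal. Test compounds were dispensed into serum-containing MEM (10% FBS) without cells, and plates were read at 540/590 nm.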
# [14] = qHTS assay to test for compound auto fluorescence at 460 nm (blue) in HepG2 cell free culture (AID 720685)
# Summary of the method: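 Cell-free plates of MEM plus 10% FBS received 23 nL compound or DMSO vehicle; blue-channel (405/460 nm) intensity scored against triamterene as reference fluorophore.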
# [15] = qHTS assay to test for compound auto fluorescence at 535 nm (green) in HepG2 cell free culture (AID 720686)
# [16] = qHTS assay to test for compound auto fluorescence at 460 nm (blue) in HepG2 cells (AID 720687)
# Summary of the method: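 HepG2 cells in MEM with 10% FBS, attached overnight at 37 C, were exposed to compound or DMSO for 1 hr at 37 C, 5% CO2. Blue fluorescence was read at 405/460 nm, with triamterene as reference fluorophore.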
# [17] = target: Glucocorticoid receptor (Homo sapiens) (UniProt P04150); assay: qHTS assay to identify small molecule agonists of the glucocorticoid receptor (GR) signaling pathway (AID 720691; active means well fitted activation curve with a large enough effect in the signal ratio in the repeat runs, not every such curve was filed as active; the % refers to the signal ratio)
# Chain of Glucocorticoid receptor (Homo sapiens) (P04150 whole entry, looked up): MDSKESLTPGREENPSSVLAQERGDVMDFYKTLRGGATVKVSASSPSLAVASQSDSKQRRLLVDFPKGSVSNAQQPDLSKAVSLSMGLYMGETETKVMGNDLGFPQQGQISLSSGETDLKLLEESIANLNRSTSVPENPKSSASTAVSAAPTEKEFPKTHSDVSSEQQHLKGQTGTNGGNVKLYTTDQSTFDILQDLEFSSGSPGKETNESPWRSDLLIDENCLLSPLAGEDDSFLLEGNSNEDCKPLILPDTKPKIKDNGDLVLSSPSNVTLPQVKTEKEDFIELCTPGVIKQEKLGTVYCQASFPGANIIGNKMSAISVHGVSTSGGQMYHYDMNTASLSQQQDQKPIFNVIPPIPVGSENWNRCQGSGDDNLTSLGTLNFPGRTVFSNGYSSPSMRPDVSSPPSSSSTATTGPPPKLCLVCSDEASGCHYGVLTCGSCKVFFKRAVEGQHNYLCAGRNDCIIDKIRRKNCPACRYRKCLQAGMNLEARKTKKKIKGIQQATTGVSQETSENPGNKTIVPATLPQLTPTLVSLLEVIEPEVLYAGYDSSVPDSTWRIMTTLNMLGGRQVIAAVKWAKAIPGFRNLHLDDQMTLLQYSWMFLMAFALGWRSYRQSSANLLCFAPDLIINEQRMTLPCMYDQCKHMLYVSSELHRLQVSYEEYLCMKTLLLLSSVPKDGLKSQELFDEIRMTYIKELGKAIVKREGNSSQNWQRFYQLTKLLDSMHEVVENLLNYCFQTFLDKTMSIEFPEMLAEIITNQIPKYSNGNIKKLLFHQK
# Summary of the method: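 Steps: seed GR-bla HeLa cells, incubate 4 h at 37 C/5% CO2; pin-transfer DMSO-dissolved compounds; incubate 18 h at 37 C; add LiveBLAzer B/G FRET substrate; after 2 h at room temperature, measure fluorescence.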
# [18] = target: Glucocorticoid receptor (Homo sapiens) (UniProt P04150); assay: qHTS assay to identify small molecule antagonists of the glucocorticoid receptor (GR) signaling pathway (AID 720692; active means well fitted inhibition curve with a large enough effect in the signal ratio in the repeat runs, not every such curve was filed as active; the % refers to the signal ratio; further: potency means the concentration at half of the fitted maximal effect)
# Summary of the method: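 Antagonism was scored as loss of dexamethasone-driven (5 nM final) reporter signal in HeLa cells bearing a glucocorticoid response element–beta-lactamase construct, after 18 h compound exposure at 37 C and 2 h FRET substrate loading.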
# [19] = qHTS assay to test for compound auto fluorescence at 590 nm (red) in HEK293 cells (AID 720679)
# Summary of the method: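 Red channel, Ex/Em 540/590nm; signal expressed as equivalency to Rose Bengal sodium. HEK293, 2,000 cells/well, 10% dialyzed FBS; 23 nL compound pinned after 4-5 hr attachment; overnight 37C/5% CO2 before reading.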
SMILES,Potency [1],Potency [2],Potency [3],Potency [4],Potency [5],outcome [6],outcome [7],Potency [8],outcome [9],Potency [10],outcome [11],outcome [12],outcome [13],Potency [14],outcome [15],Potency [16],Potency [17],Potency [18],outcome [19]
CC(Cc1ccc(C(C)(C)C)cc1)CN1C[C@@H](C)O[C@@H](C)C1 (stereo partly drawn),inactive,inactive,inactive,inactive,61.1 µM (active),inactive,inactive,inactive,inactive,inactive,inactive,inactive,inactive,inactive,inactive,inactive,inactive,inactive,–
C[C@]12CC[C@H]3[C@@H](CCC4=CC(=O)CC[C@@]43C)[C@@H]1CC[C@@H]2O,inactive,inactive,inactive,inactive,–,inactive,inactive,inactive,inactive,inactive,inactive,inactive,inactive,inactive,inactive,inactive,inactive,2.44 µM (active),inactive
BrC(Br)C(Br)(Br)Br,inactive,inactive,inactive,inactive,–,inactive,inactive,inactive,inactive,inactive,inactive,inactive,inactive,inactive,inactive,inactive,inactive,–,inactive
N#CCCSCCC#N,inactive,inactive,inactive,inactive,inactive,inactive,inactive,inactive,inactive,inactive,inactive,–,inactive,inactive,inactive,inactive,inactive,inactive,inactive
C=CC(=O)OCC(COC(=O)C=C)(COC(=O)C=C)COC(=O)C=C,5.45 µM (active),6.86 µM (active),12.2 µM (active),inactive,–,inactive,inactive,inactive,inactive,inactive,inactive,inactive,inactive,inactive,inactive,inactive,–,–,–
C[C@@H]1O[C@@H](O[C@H]2C[C@@H](O)[C@]3(CO)[C@H]4[C@H](O)C[C@]5(C)[C@@H](C6=CC(=O)OC6)CC[C@]5(O)[C@@H]4CC[C@]3(O)C2)[C@H](O)[C@H](O)[C@H]1O,inactive,33.5 nM (active) and 53.1 nM (active) and 20.6 nM (active),59.6 nM (active) and 37.6 nM (active) and 32.6 nM (active),–,–,inactive,inactive,inactive,inactive,inactive,inactive,–,inactive,inactive,inactive,inactive,inactive,0.268 µM (active),–
Nc1ccc(Sc2ccc(N)cc2)cc1,inactive,inactive,inactive,inactive,–,inactive,inactive,inactive,inactive,inactive,inactive,inactive,inactive,inactive,inactive,inactive,inactive,–,inactive
